Results as given in PubChem BioAssay AID463173 (ICCB-Longwood Screening Facility, Harvard Medical School, 2010).
The whole screen tested about 52,000 compounds, of which about 4,300 (8.3%) were called active. For the sample, actives were picked, then their nearest neighbours and some compounds at random. Values without a mark were called inactive. Cut-off read from the data, not from the text of the source: active = survival mostly below about 52% (no sharp cut-off); inactive = mostly above about 56%.

Each compound was assayed on DeltatarO mutant (assay: S. aureus survival, RN4220 and DeltatarO strains – OD600, teichoic acid synthesis inhibitors, primary screen (AID 463173)). Conditions: S. aureus RN4220 wild type/DeltatarO growth, OD600, 18 h, hits give low values, screened at 18.75 µg/mL (by protocol).

Compound | survival
CCC1CN(C(=O)NCc2ccc(C)cc2)c2cc(Cl)ccc2O1 (stereo unspecified) | 93%
COc1ccc(CNC(=O)c2c3c(nc4ccccc24)C(=O)N(C2CCCCC2)C3)c(OC)c1 | 32% (active)
COc1cc(C2C(C(=O)Nc3ccccc3C)=C(C)Nc3nc(SCc4cc(C)ccc4C)nn32)ccc1O (stereo unspecified) | 105%
CCc1ccc(-n2nc(C)c3c(C(=O)Nc4ccc(Cl)cc4)cc(C)nc32)cc1 | 66%
CC1=Nc2cc(C(=O)NC3CCC(C)CC3)ccc2Sc2c(C)ccc(C)c21 (stereo unspecified) | 73%
Cc1ccc(NC(=O)c2cc3c(-c4ccccc4)nn(-c4ccccc4)c3s2)cc1 | 50%
COc1ccc(C2c3c(oc4ccccc4c3=O)C(=O)N2Cc2ccc3c(c2)OCO3)cc1 (stereo unspecified) | 71%
Cc1ccc(NC(=O)N2CC3CCCN3c3ccccc32)cc1C (stereo unspecified) | -4% (active)
CC(=O)c1cccc(NC(=O)Cn2c(-c3cncs3)nc3ccccc32)c1 | 67%
COc1ccc(-c2c(C)nn3c(C(F)(F)F)cc(-c4ccccc4)nc23)cc1 | 62%
CCc1ccc(CN(Cc2ccco2)C(=O)COc2ccc(Cl)c(C)c2)cc1 | 38% (active)
CCCN(C(=O)c1coc(=O)c2ccccc12)c1ccccc1C | 56% (active)
O=C(CNS(=O)(=O)c1cccs1)N1CCN(c2ccccc2Cl)CC1 | 45% (active)
Cc1ccc2nc(-c3cc(NC(=O)/C=C/c4ccccc4)ccc3Cl)oc2c1 | 68%
CC(=O)c1ccc(NC(=O)c2cc(-c3ccc(Cl)c(Cl)c3)on2)cc1 | 47% (active)
O=C1COc2cc(S(=O)(=O)CCC(=O)NC3CCCCC3)c(Cl)cc2N1 | 93%

Compound | survival
COc1ccc(-c2nnc(SCCOc3ccccc3C)o2)cc1OC | 64%
CC1=C(c2ccc(C(C)C)cc2)S(=O)(=O)N=C1N1CCN(c2ccccc2F)CC1 | 85%
COc1ccc(CNC(=O)Cn2ncc3c([nH]c4ccccc43)c2=O)cc1 | 91%
CCCNC(=O)CSc1c2c(nc3ccc(Cl)cc13)CCCC2 | 62%
CC(C)c1cnc2c(c1SCC(=O)Nc1cccc(F)c1)c(=O)n(C)c(=O)n2C | 81%
COc1ccc(N2CCN(CC(O)COc3c(OC)cccc3OC)CC2)cc1 (stereo unspecified) | 71%
CCC(=O)n1nc(-c2ccccc2)nc1N | 104%
CN1C(=O)Cc2cc(S(=O)(=O)NCc3ccccc3Cl)ccc21 | 90%
Cc1cccc(C)c1OCCn1c(C2CC(=O)N(c3cccc(Cl)c3)C2)nc2ccccc21 (stereo unspecified) | 57%
COc1ccccc1Nc1nn2c(=O)c3ccc(C(=O)N4CCCC(C)C4)cc3nc2s1 (stereo unspecified) | 61%
CC(C)Nc1ccc(-c2nc(-c3ccco3)no2)cc1[N+](=O)[O-] | 107%
CCN(C(=O)Cn1c(=O)oc2cc(Cl)ccc21)c1cccc(C(F)(F)F)c1 | 67%
COc1ccc(N2CCN(CC(O)COc3ccc(C)cc3C)CC2)cc1 (stereo unspecified) | 98%
CSc1nc(=O)c2c(n1C)NC(=O)CC2c1ccccc1OC(C)C (stereo unspecified) | 46%
COc1cccc(Cn2c(SCC(=O)N(C)c3ccccc3)nc3ccccc32)c1 | -4% (active)
